# Test results: PubChem BioAssay AID1345085 (National Center for Advancing Translational Sciences (NCATS), 2018)
# Results filed as inconclusive are left out. Values without a mark were called inactive. Activity calls are given as the source filed them. Calls come from the whole dose curve; as a rule, active = well fitted cell-killing curve with a large enough effect; inconclusive = small, poorly fitted or top-dose-only effect, or effect the other way; inactive = no such curve, though single readings can be large or run the other way.
# Tested on: HeLa
# Experiment: Confirmatory qHTS for gynecologic anti-cancer compounds from libraries of approved drugs and bioactive compounds; note: nearly all actives have a fitted effect of over 55% in size
# Details: gynecologic cancer cell panel viability, ATPlite luminescence, 48 h; series mostly up to 57.6 µM
# Procedure, shortened: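 Cells (1,000/well) plated 16 h, then exposed 48 h at 37 °C to 11 concentrations (1:3) from 57.5 uM to 0.977 nM. Viability by ATPlite luminescence after 15 min; IC50 derived, with HEK 293T used for selectivity index.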
# % is set by controls: 0 for no effect and ±100 for the full control effect; potency is the fitted concentration of half-maximal effect.
Structure (SMILES),Potency,"activity change, negative = viability loss"
CCN1CCN(Cc2ccc(Nc3ncc(F)c(-c4cc(F)c5nc(C)n(C(C)C)c5c4)n3)nc2)CC1,17200 nM (active),–
Cc1cnc(CNC(=O)c2c(=O)c3ccc(N4CCCN(C)CC4)nc3n3c2sc2ccccc23)cn1,–,-3.33% [at 10.7 µM]
COc1cc(N2CCC(N)CC2)ccc1Nc1ncc(Cl)c(-c2c[nH]c3ccccc23)n1,544 nM (active),–
COc1cc(-c2nn(C3CCC(N4CCN(C(C)=O)CC4)CC3)c3ncnc(N)c23)ccc1NC(=O)c1cc2ccccc2n1C (stereo unspecified),30600 nM (active),–
CN(C)C1CCN(C(=O)c2ccc(NC(=O)Nc3nc(N4CCOCC4)nc(N4CCOCC4)n3)cc2)CC1,769 nM (active),–
O=C1N(c2ccccc2)c2ccccc2C1(Cc1ccncc1)Cc1ccncc1,inactive,–
CNC(=O)c1ccccc1Sc1ccc2c(/C=C/c3ccccn3)n[nH]c2c1,3060 nM (active),–
O=C1c2c(O)ccc(O)c2C(=O)c2c(NCCNCCO)ccc(NCCNCCO)c21,2430 nM (active),–
CCS(=O)(=O)N1CCN(c2ccc(Nc3ncc(C(N)=O)c(NC4CC4)n3)cc2)CC1,4850 nM (active),–
C[C@@H](Oc1cc(-c2cnn(C3CCNCC3)c2)cnc1N)c1c(Cl)ccc(F)c1Cl,4320 nM (active),–
COC(C(=O)N1Cc2[nH]nc(NC(=O)c3ccc(N4CCN(C)CC4)cc3)c2C1)c1ccccc1 (stereo unspecified),243 nM (active),–
CCCC(Nc1nc(-c2ccc(NC(=O)NCC)c(OC)c2)ncc1C)c1cccnc1 (stereo unspecified),153 nM (active),–
CCC1C(=O)N(C)c2cnc(Nc3ccc(C(=O)NC4CCN(C)CC4)cc3OC)nc2N1C1CCCC1 (stereo unspecified),4.9 nM (active),–
CNC(=O)c1nn(C)c2c1C(C)(C)Cc1cnc(Nc3ccc(N4CCN(C)CC4)cc3)nc1-2,1530 nM (active),–
O=C(O)c1ccc(Nc2ncc3c(n2)-c2ccc(Cl)cc2C(c2c(F)cccc2F)=NC3)cc1,7690 nM (active),–
Cn1c(=O)c(-c2c(Cl)cccc2Cl)cc2cnc(Nc3cccc(C(=O)O)c3)nc21,2430 nM (active),–
Cc1cnc(Nc2ccc(CN3CCOCC3)cc2)nc1Nc1cccc(S(=O)(=O)NC(C)(C)C)c1,2170 nM (active),–
COc1cc2c(Oc3ccc(-c4cnc(Nc5ccc(F)cc5)n(C)c4=O)cc3F)ccnc2cc1OCCCN1CCOCC1,21700 nM (active),–

Structure (SMILES),Potency,"activity change, negative = viability loss"
C[C@@]1(C(=O)Nc2ccc(F)nc2)CCCN1c1nc(Nc2cc(C3CC3)[nH]n2)c2cccn2n1,968 nM (active),–
CCn1c(-c2nonc2N)nc2c(C#CC(C)(C)O)ncc(OCC3CCCNC3)c21 (stereo unspecified),21700 nM (active),–
CCCCc1oc2ccc(NS(C)(=O)=O)cc2c1C(=O)c1ccc(OCCCN(CCCC)CCCC)cc1,24300 nM (active),–
CNC(=O)c1ccccc1Nc1nc(Nc2ccc(N3CCOCC3)cc2OC)ncc1Cl,769 nM (active),–
Cc1cnc(Nc2ccc(F)cc2Cl)nc1-c1c[nH]c(C(=O)NC(CO)c2cccc(Cl)c2)c1 (stereo unspecified),9680 nM (active),–
CC(=O)NCC(=O)N1C2CCC1c1cc(Nc3ncc(C(F)(F)F)c(NC4CCC4)n3)ccc12 (stereo unspecified),1090 nM (active),–
CCN(CC)CCCC(C)Nc1ccnc2cc(Cl)ccc12 (stereo unspecified),inactive,–
CN(Cc1cnc2nc(N)nc(N)c2n1)c1ccc(C(=O)N[C@@H](CCC(=O)O)C(=O)O)cc1,inactive,–
CN(C)c1ccc(-c2nc3ncc(Cl)c(N4CCN(CC(=O)Nc5nccs5)CC4)c3[nH]2)cc1,2370 nM (active),–
Cc1ccc(C(N)=O)cc1Nc1nccc(-c2cn(C(C)C)c3cnccc23)n1,7690 nM (active),–
COc1cc(N2CCC(N3CCN(C)CC3)CC2)ccc1Nc1ncc(Cl)c(Nc2ccccc2S(=O)(=O)C(C)C)n1,769 nM (active),–
CCCCN(CCCC)C(=O)CN1C[C@H](c2ccc3c(c2)OCO3)[C@@H](C(=O)O)[C@@H]1c1ccc(OC)cc1,inactive,–
C=CC(=O)Nc1cc2c(Nc3ccc(F)c(Cl)c3)ncnc2cc1OCCCN1CCOCC1,27300 nM (active),–
Cn1cnc2c(F)c(Nc3ccc(Br)cc3F)c(C(=O)NOCCO)cc21,inactive,–
O=C(CCCCCCC(=O)Nc1ccccc1)NO,3430 nM (active),–
CC(C)Oc1ccc(C(=O)NC(CNC(=O)CN(C)C)Cc2ccc(-c3cn4cccc(C(C)O)c4n3)cc2)cc1Cl (stereo unspecified),153 nM (active),–
COc1cc(N2CCC(N(C)C)CC2)ccc1Nc1ncc(Cl)c(Nc2ccccc2P(C)(C)=O)n1,1370 nM (active),–
COc1cc2c(c(OC)c1OC)-c1ccc(OC)c(=O)cc1[C@@H](NC(C)=O)CC2,178 nM (active),–
